{"source": "paper PMC12864922", "about": "“TDP-43 directly inhibits mRNA accumulation in neurites through modulation of mRNA stability”", "binders": {"B1": {"name": "ENSMUSG00000043670.207|Diras1 (ssRNA)", "RNA": "GGGAGUUCUACAGUCCGACGAUCGCUUCGAUAUCCGCAUGCUAGGUGACUUAGAAUUCUGUGUUUAUGUGCCUGUGUGUGUGGAUGGGUGUGUGUCUGUCUUGGGAUGGGGUGUUCUUGCACCACUUUGUGUUCUUAGUGAGACCACAGUGUAAGUGGCCGUGUGUGUGUGUGGGGGGGGGCACCUAGACAUUGUGGUGUGUCUGUAUGGCUCUGUGUUUUCAGGGGUGGGUGACACAGGCCUGUCUGAUGAGCACCAGGUCUGUUCCAGGCUGUGGCAAGCUGGCUCCUGGCUCAGAAGUGACUCUUGCGGUCGCACUAGUGUGGAAUUCUCGGGUGUCAAGG"}, "B2": {"name": "ENSMUSG00000043670.210|Diras1 (ssRNA)", "RNA": "GGGAGUUCUACAGUCCGACGAUCGCUUCGAUAUCCGCAUGCUAGUUUAUGUGCCUGUGUGUGUGGAUGGGUGUGUGUCUGUCUUGGGAUGGGGUGUUCUUGCACCACUUUGUGUUCUUAGUGAGACCACAGUGUAAGUGGCCGUGUGUGUGUGUGGGGGGGGGCACCUAGACAUUGUGGUGUGUCUGUAUGGCUCUGUGUUUUCAGGGGUGGGUGACACAGGCCUGUCUGAUGAGCACCAGGUCUGUUCCAGGCUGUGGCAAGCUGGCUCCUGGCUCAGAAGUGACAAAGCUGCAGUACAGAGCUCUUGCGGUCGCACUAGUGUGGAAUUCUCGGGUGUCAAGG"}, "B3": {"name": "ENSMUSG00000043670.208|Diras1 (ssRNA)", "RNA": "GGGAGUUCUACAGUCCGACGAUCGCUUCGAUAUCCGCAUGCUAUUAGAAUUCUGUGUUUAUGUGCCUGUGUGUGUGGAUGGGUGUGUGUCUGUCUUGGGAUGGGGUGUUCUUGCACCACUUUGUGUUCUUAGUGAGACCACAGUGUAAGUGGCCGUGUGUGUGUGUGGGGGGGGGCACCUAGACAUUGUGGUGUGUCUGUAUGGCUCUGUGUUUUCAGGGGUGGGUGACACAGGCCUGUCUGAUGAGCACCAGGUCUGUUCCAGGCUGUGGCAAGCUGGCUCCUGGCUCAGAAGUGACAAAGCCUCUUGCGGUCGCACUAGUGUGGAAUUCUCGGGUGUCAAGG"}, "B4": {"name": "ENSMUSG00000043670.209|Diras1 (ssRNA)", "RNA": "GGGAGUUCUACAGUCCGACGAUCGCUUCGAUAUCCGCAUGCUAUUCUGUGUUUAUGUGCCUGUGUGUGUGGAUGGGUGUGUGUCUGUCUUGGGAUGGGGUGUUCUUGCACCACUUUGUGUUCUUAGUGAGACCACAGUGUAAGUGGCCGUGUGUGUGUGUGGGGGGGGGCACCUAGACAUUGUGGUGUGUCUGUAUGGCUCUGUGUUUUCAGGGGUGGGUGACACAGGCCUGUCUGAUGAGCACCAGGUCUGUUCCAGGCUGUGGCAAGCUGGCUCCUGGCUCAGAAGUGACAAAGCUGCAGUCUCUUGCGGUCGCACUAGUGUGGAAUUCUCGGGUGUCAAGG"}, "B5": {"name": "ENSMUSG00000043670.203|Diras1|6:10;40:44;54:63;69:76;109:113;142:154;178:183;186:190;195:199 (ssRNA)", "RNA": "GGGAGUUCUACAGUCCGACGAUCGCUUCGAUAUCCGCAUGCUAGGGCCACACACCCACCCAGAUGAGGGUGACUUAGAAUUCACACAUUAUGUGCCACACACACACGAUGGCACACACACUGUCUUGGGAUGGGGUGUUCUUGCACCACUUACACAUCUUAGUGAGACCACAGUGUAAGUGGCCCACACACACACACGGGGGGGGCACCUAGACAUUGUGCACACACUCAUACGCUCACACAUUUCAGGGGUGGGUGACACAGGCCUGUCUGAUGAGCACCAGGUCUGUUCCAGGCUGUGGCACUCUUGCGGUCGCACUAGUGUGGAAUUCUCGGGUGUCAAGG"}, "B6": {"name": "ENSMUSG00000043670.198|Diras1 (ssRNA)", "RNA": "GGGAGUUCUACAGUCCGACGAUCGCUUCGAUAUCCGCAUGCUAGAGACUGUCCAGGAGACUUGAGUGGCUCCUGGGCCUGUGUCCCACCCAGAUGAGGGUGACUUAGAAUUCUGUGUUUAUGUGCCUGUGUGUGUGGAUGGGUGUGUGUCUGUCUUGGGAUGGGGUGUUCUUGCACCACUUUGUGUUCUUAGUGAGACCACAGUGUAAGUGGCCGUGUGUGUGUGUGGGGGGGGGCACCUAGACAUUGUGGUGUGUCUGUAUGGCUCUGUGUUUUCAGGGGUGGGUGACACAGGCCUGUCUGACUCUUGCGGUCGCACUAGUGUGGAAUUCUCGGGUGUCAAGG"}, "B7": {"name": "ENSMUSG00000043670.203|Diras1 (ssRNA)", "RNA": "GGGAGUUCUACAGUCCGACGAUCGCUUCGAUAUCCGCAUGCUAGGGCCUGUGUCCCACCCAGAUGAGGGUGACUUAGAAUUCUGUGUUUAUGUGCCUGUGUGUGUGGAUGGGUGUGUGUCUGUCUUGGGAUGGGGUGUUCUUGCACCACUUUGUGUUCUUAGUGAGACCACAGUGUAAGUGGCCGUGUGUGUGUGUGGGGGGGGGCACCUAGACAUUGUGGUGUGUCUGUAUGGCUCUGUGUUUUCAGGGGUGGGUGACACAGGCCUGUCUGAUGAGCACCAGGUCUGUUCCAGGCUGUGGCACUCUUGCGGUCGCACUAGUGUGGAAUUCUCGGGUGUCAAGG"}}, "note": "In all, about 9,900 sequences were measured (“r (bound/input frequency ratio)”: median about 0.7, highest 2% from about 6.5 on). The full list was thinned out, with the highest values kept by preference."}
{"target": "TDP-43 (Homo sapiens, UniProt Q13148 1-414)", "sequence (Q13148 whole entry)": "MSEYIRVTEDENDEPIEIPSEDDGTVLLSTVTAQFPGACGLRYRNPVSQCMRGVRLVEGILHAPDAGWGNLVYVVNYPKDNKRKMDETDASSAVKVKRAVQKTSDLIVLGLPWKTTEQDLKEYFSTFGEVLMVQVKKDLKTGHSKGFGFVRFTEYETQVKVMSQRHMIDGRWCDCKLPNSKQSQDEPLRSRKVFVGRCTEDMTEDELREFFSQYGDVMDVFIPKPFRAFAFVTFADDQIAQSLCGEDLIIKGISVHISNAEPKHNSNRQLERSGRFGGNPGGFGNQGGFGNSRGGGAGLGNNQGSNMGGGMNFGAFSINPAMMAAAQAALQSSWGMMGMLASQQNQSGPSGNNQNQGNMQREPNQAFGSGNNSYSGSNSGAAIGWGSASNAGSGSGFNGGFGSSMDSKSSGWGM", "test": "RNA Bind-n-Seq with designed 260-mer pool; 25 mM Tris-HCl, 150 mM KCl, 3 mM MgCl2, BSA (printed 500 mg/mL), 20 units/mL SUPERase IN; pH not stated; 500 nM RNA pool, 1 h, 4 C; TDP-43 5, 50, 500 nM; high values mean tight binding", "details": "protein: recombinant; tags: SBP (GST cleaved off with PreScission; pGEX-GST-SBP)", "method_in_brief": "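An in vitro-transcribed pool of 260-nt 3′ UTR oligos (500 nM) was incubated for 1 h at 4 °C with recombinant SBP-tagged TDP-43 at 5, 50 or 500 nM held on streptavidin beads. The buffer contained 25 mM Tris-HCl, 150 mM KCl, 3 mM MgCl2, BSA and SUPERase IN. Biotin-eluted bound RNA was sequenced, and binding, R, is each oligo's normalized read abundance in the bound sample over that in input.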"}
{"binder": "B1", "binding signal": "8.86 R (bound/input frequency ratio)"}
{"binder": "B2", "binding signal": "5.7 R (bound/input frequency ratio)"}
{"binder": "B3", "binding signal": "7.79 R (bound/input frequency ratio)"}
{"binder": "B4", "binding signal": "5.23 R (bound/input frequency ratio)"}
{"binder": "B5", "binding signal": "1.5 R (bound/input frequency ratio)"}
{"binder": "B6", "binding signal": "4.93 R (bound/input frequency ratio)"}
{"binder": "B7", "binding signal": "7.32 R (bound/input frequency ratio)"}
